About 79,000 compounds went through this panel and 15% of them were active in at least one assay; those are over-represented in the sample as a whole. A number with no mark means an inactive call. Activity calls are given as the source filed them. Cut-off read from the data, not from the text of the source: active = growth inhibition above about 70%; inactive = the rest.
Experiments:
[1] = NCI Yeast Anticancer Drug Screen. Data for the rad50 strain (AID 155);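 note: 0% = growth of vehicle-only cultures of the same strain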; settings: S. cerevisiae rad50 strain growth inhibition; at 50.0 µM; stronger effect = higher value
How it was run: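 DNA repair mutant yeast, compound exposure, growth read-out; inhibition is taken relative to vehicle.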

[2] = NCI Yeast Anticancer Drug Screen. Data for the mec2-1 strain (AID 157); settings: S. cerevisiae mec2-1 strain, at 50.0 µM, stronger effect = higher value
How it was run: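 Mutant yeast (mec2-1) grown with compound; growth inhibition relative to vehicle control reported.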

[3] = NCI Yeast Anticancer Drug Screen. Data for the sgs1 mgt1 strain (AID 161);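 note: 0% = growth of cultures given vehicle only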; settings: S. cerevisiae sgs1 mgt1 strain, at 50.0 µM, stronger effect = higher value
How it was run: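 Growth of a repair-deficient yeast mutant was monitored after compound treatment and expressed as inhibition relative to vehicle-treated cultures.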

[4] = NCI Yeast Anticancer Drug Screen. Data for the cln2 rad14 strain (AID 165);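 note: 0% = growth equal to vehicle treated cultures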; settings: S. cerevisiae cln2 rad14 strain, at 50.0 µM, stronger effect = higher value
How it was run: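 Readout is yeast growth inhibition versus vehicle-treated controls, using a strain with cln2 and rad14 alterations exposed to compound.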

[5] = NCI Yeast Anticancer Drug Screen. Data for the bub3 strain (AID 167); settings: S. cerevisiae bub3 mutant strain, at 50.0 µM, stronger effect = higher value
How it was run: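 In this screen, a yeast mutant lacking normal mitotic checkpoint function is challenged with compound. Relative growth versus vehicle gives the inhibition value.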

[6] = NCI Yeast Anticancer Drug Screen. Data for the mlh1 rad18 strain (AID 175); settings: S. cerevisiae mlh1 rad18 strain growth inhibition; at 50.0 µM; stronger effect = higher value
How it was run: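 Genetically defined yeast (DNA repair-deficient) exposed to compounds; growth inhibition determined relative to vehicle.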

Structure (SMILES)	growth inhibition [1]	growth inhibition [2]	growth inhibition [3]	growth inhibition [4]	growth inhibition [5]	growth inhibition [6]
Cc1ccc(C2=NOP(c3ccccc3)(c3ccccc3)(c3ccccc3)C2)cc1	19.5%	2.7%	39%	-37.8%	23.6%	23.9%
NC(Cc1ccc(N(CCCl)Cc2ccccc2)cc1)C(=O)O (stereo not drawn)	10.1%	-13.2%	2%	-3.85%	-29.2%	-31.5%
CC(=S)N=Cc1c(O)[nH]c(=O)[nH]c1=O	-6.2%	-6.8%	-10.2%	21.6%	-7.55%	9.55%
O=P(O)(O)CCCP(=O)(O)O.[Zn+2]	-10.9%	-27.4%	-7.05%	-6.1%	-12.7%	29.1%
C[CH2][Pb]([CH2]C)([CH2]C)[n]1ccnc1	-22.6%	-6.8%	-11.9%	-29.3%	-1.4%	-9%
C=CC(=O)OCCN(C)C	1.5%	-4.65%	-4.4%	-0.25%	2.1%	1.65%
C=COC(=O)NC(C(=O)O)C(C)CC (stereo not drawn)	43.1%	18.6%	44.4%	24.9%	-5.35%	34.9%
C1=C/CCC2NC2C/C=C/CCC/1 (stereo not drawn)	-6.8%	-20.4%	-10.6%	-18.4%	-22.8%	-19.6%
CCCC(=O)O.[Ni]	8.1%	-4.05%	-6%	-39.9%	-20.2%	-2.7%
O=[P+](O)c1cc2ccccc2c2ccccc12	-33%	17.2%	-4.75%	-46.2%	-10.9%	1.35%
[N-]=[N+]=Nc1cc(=O)oc2ccccc12	25.6%	10.2%	-8.25%	13.6%	0.9%	1.1%
[C-]#[O+].[C-]#[O+].[C-]#[O+].[C-]#[O+].[C-]#[O+].[C-]#[O+].[C-]#[O+].[C-]#[O+].[C-]#[O+].[C-]#[O+].[Mn].[Mn]	-21.1%	-12.6%	-15.2%	-71.6%	4.45%	-25.9%
Cc1ccccc1N	4.1%	-14.4%	-1.15%	-1.7%	-1.55%	4.4%
CC(Cl)CC(=O)OCC1CCCN2CCCCC12 (stereo not drawn)	55.1%	33.3%	23.6%	41.8%	45.4%	39.5%
CCCCCCCCOC(=O)c1ccccc1C(=O)OCCCCCCCC	-0.95%	-3.35%	18.6%	9.25%	-3.95%	-5.5%
O=C(O)C1C(C(=O)O)C2(Cl)C(Cl)=C(Cl)C1(Cl)C2(Cl)Cl.[Cd] (stereo not drawn)	61.4%	13.9%	-0.2%	-14.7%	-6.75%	19.4%
CCC(=O)C1(c2ccccc2)CCN(C)CC1	-20.7%	-35.7%	12.8%	-16.5%	-12.9%	6.7%
CCC(C)C1NC(=O)C2CCCN2C(=O)C(CC2CO2)OC(=O)CCNC(=O)C(C)N(C)C(=O)C(C(C)C)N(C)C1=O (stereo not drawn)	55.1%	5.15%	41.2%	31.6%	36%	28.8%
O=C(Cc1c[nH]c2ccccc12)N/N=C\c1ccc(N(CCCl)CCCl)cc1	22.4%	-10.3%	11.8%	31.9%	-5.65%	4.55%

Structure (SMILES)	growth inhibition [1]	growth inhibition [2]	growth inhibition [3]	growth inhibition [4]	growth inhibition [5]	growth inhibition [6]
N#Cc1ccc(CCl)cc1	39.1%	7.55%	7.45%	-6.05%	2.95%	41.7%
COC(=O)C(C)NP(=O)(N1CC1)N1CC1 (stereo not drawn)	1.5%	-2.25%	-5.05%	-10.2%	-7.85%	-14.3%
CCCCN1CCC2(CC1)COCc1ccccc12	57.2%	34.3%	42%	28.7%	54.9%	44.1%
CCCCOC(=O)c1ccccc1N	-4.3%	-15.5%	-4.2%	-1.85%	0.2%	-3.6%
O=C(SCC(NSc1ccccc1[N+](=O)[O-])C(=O)O)c1ccccc1 (stereo not drawn)	88.5% (active)	56.6%	75.4% (active)	8.45%	6.5%	47.9%
O=P(O)(O)CCCCP(=O)(O)O.[Zn+2]	-3.05%	-2.45%	1.6%	-5.1%	3.75%	7.05%
O=[N+]([O-])C(CO)CCC(CO)[N+](=O)[O-] (stereo not drawn)	-6.6%	-14%	-3.9%	-18.8%	-15.7%	-15.5%
C/C=C1/CN2CCC34C(=C(C(=O)OC)C1CC23)Nc1ccc(O)cc14 (stereo not drawn)	2.9%	2.3%	27.7%	-4.05%	1.65%	-61%
COc1c2c(nc3ccccc13)-c1cc3c(c(=O)n1C2)COC(=O)C3(O)CC(=O)N1CCOCC1 (stereo not drawn)	9.5%	-4.25%	0.2%	52.5%	-6.5%	6.35%
COCC1OC(OC2C3=C(C(C)C)CCC3(C)/C=C3\C(CCC3(O)COC)C(C)C2O)C(O)C2OC3OC12OC3(C)C1CO1 (stereo not drawn)	28.1%	7.75%	21%	35.2%	31.6%	-78%
C[N+]1([O-])[C@H]2CC(OC(=O)[C@H](CO)c3ccccc3)C[C@H]1[C@H]1O[C@H]12 (stereo partly drawn)	-9.75%	-3.35%	-14.9%	-26.5%	-34.2%	-10.1%
COC(=O)c1ccccc1NP(=O)(O)Oc1ccccc1 (tested in a mixture with another compound)	9.7%	-4.05%	11.5%	-32.5%	-2.7%	-11.9%
CN1C(=O)C(C)(C2=CCCCC2)C(=O)NC1=S (stereo not drawn)	1.55%	1.65%	11.8%	-17.4%	-1.9%	11.9%
O=C(CCl)Nc1ccccc1Cl	39%	9.65%	25.9%	18.6%	55.8%	45.1%
CSCCC(NP(=S)(c1ccccc1)c1ccccc1)C(=O)O (stereo not drawn)	17.4%	-3.1%	0%	16.9%	-1.8%	9.5%
COCC#CCN(C)C	-7.75%	-8.3%	-13.8%	2.85%	9.95%	-9.4%
CC(c1ccccc1)N1CCN(C(C)c2ccccc2)CC1 (stereo not drawn)	2.75%	-34.5%	-31.7%	26.4%	-30%	4.95%
O=[Te]=O	20.4%	-8.15%	17.4%	5%	5.55%	11.4%
CCC[CH2][Sn]([CH2]CCC)([CH2]CCC)[CH2]CC[N+](C)(CCO)CCO.CS(=O)(=O)[O-]	99.4% (active)	99.2% (active)	99.7% (active)	99.3% (active)	99.5% (active)	99.2% (active)

Reference: PubChem BioAssay (NCI)
